Screening results from PubChem BioAssay.
PKM2 act: activators of human pyruvate kinase M2; purified PKM2, Kinase-Glo ATP luminescence, activation; response scale: 0% is enzyme alone, no compound; 0.34% of 260,000 active; Potency, µM (series often up to 57.5 µM), usual class: activators; AID 1631; further: nearly all actives have a fitted effect of over 55% in size
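hPK-M2, >95% pure; 0.1 mM ADP / 0.5 mM PEP final; imidazole pH7.2 buffer w/ 7 mM MgCl2, 50 mM KCl; 1 h RT; Kinase-Glo lum. Intermediate enzyme activity for dual inhibitor/activator qHTS.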
BLM inh-1: blocks DNA unwinding by human BLM helicase. P54132. recombinant BLM DNA unwinding, fluorescence dequenching. Potency, µM (top dose mostly 56.1 µM), actives largely listed as inhibitors. 0.2% of 350,000 active. AID 2528; further: nearly all actives have a fitted effect of over 35% in size
RECQ1 inh-1: blocks DNA unwinding by human RECQ1; P46063; RECQ1 DNA unwinding, red fluorescence kinetic read; Potency, µM (titrated, usually from 57.3 µM), most hits filed as inhibitors; 0.54% of 240,000 active; further: nearly all actives have a fitted effect of over 30% in size
Target sequence (P46063 whole entry, looked up): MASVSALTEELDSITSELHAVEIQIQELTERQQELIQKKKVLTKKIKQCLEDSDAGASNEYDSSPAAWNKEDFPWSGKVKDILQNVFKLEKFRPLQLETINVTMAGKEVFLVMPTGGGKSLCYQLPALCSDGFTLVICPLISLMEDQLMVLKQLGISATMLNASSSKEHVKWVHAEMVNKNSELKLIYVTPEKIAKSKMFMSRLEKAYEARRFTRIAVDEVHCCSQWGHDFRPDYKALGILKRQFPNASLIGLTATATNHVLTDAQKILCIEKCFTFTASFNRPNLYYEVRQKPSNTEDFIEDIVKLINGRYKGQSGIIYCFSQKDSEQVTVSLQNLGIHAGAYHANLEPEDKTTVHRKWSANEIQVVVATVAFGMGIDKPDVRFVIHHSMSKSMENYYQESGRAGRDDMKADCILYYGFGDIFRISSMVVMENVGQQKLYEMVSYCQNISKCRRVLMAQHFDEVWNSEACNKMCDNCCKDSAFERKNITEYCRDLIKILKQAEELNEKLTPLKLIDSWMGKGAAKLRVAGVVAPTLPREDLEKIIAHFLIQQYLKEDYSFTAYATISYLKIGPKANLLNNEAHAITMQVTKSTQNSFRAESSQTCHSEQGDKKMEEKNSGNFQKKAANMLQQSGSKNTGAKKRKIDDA
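RECQ1T1 50 nM; forked duplex (20 bp + 30-nt ss tails) 200 nM, ATP 2 mM final; pH 8.0, 2 mM MgCl2, 2.5 ug/ml poly(dI-dC); 15 min compound preincubation; discontinuous kinetic read over 2 h at RT.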
APE1 inh-1: APE1 (human) endonuclease inhibition; P27695; recombinant APE1, TAMRA/BHQ-2 abasic DNA cleavage fluorescence; Potency, µM (highest dose often 65.8 µM), most hits filed as inhibitors; 0.35% of 350,000 active; further: nearly all actives have a fitted effect of over 55% in size
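Enzyme (0.75 nM final) and test compound are incubated 15 min at room temperature before adding 50 nM quenched THF abasic-site duplex. Cleavage dequenches TAMRA, followed at 525/598 nm over three reads one minute apart.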
JMJD2E inh: inhibitors of human JMJD2E histone demethylase | B2RXH2 | JMJD2E catalytic domain, FDH-coupled NADH fluorescence (FDH is formaldehyde dehydrogenase) | Potency, µM (titrated, usually from 57.1 µM), hits mostly inhibitors | 1.6% of 230,000 active; active means well fitted inhibition curve with a large enough effect, not every such curve was filed as active; inconclusive means small, poorly fitted or top-dose-only effect, or another doubt; inactive means no such curve, though single readings can be large or run the other way; further: nearly all actives have a fitted effect of over 50% in size
APE1 dye cs: displaces fluorescent dye from DNA, flagging APE1 artifacts. shares compounds with APE1 inh-1. DNA fluorescent dye displacement counterscreen, fluorescence. Potency, µM (doses to about 28.5 µM), usual class: inhibitors. 7% of 480 active. AID 2564;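 further: loss of thiazole orange fluorescence as the dye is displaced from duplex DNA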
EndoIV counter: counter-screen for APE1 inhibitors: inhibitors of E. coli endonuclease IV | Potency, µM (doses to about 27.1 µM), most hits filed as inhibitors | shares compounds with APE1 inh-1 | E. coli Endo IV, fluorogenic AP-site DNA cleavage | 4% of 560 active
APE1 inh-2: confirmation of inhibitors of human APE1 endonuclease. shares compounds with APE1 inh-1. purified APE1, fluorogenic abasic-site DNA cleavage. Potency, µM (highest dose often 57.1 µM), most hits filed as inhibitors. 44% of 750 active. AID 2572; further: nearly all actives have a fitted effect of over 30% in size
APE1 FP: APE1 (human) DNA binding inhibition, fluorescence polarization | APE1 binding to TAMRA-labelled double-stranded DNA, fluorescence polarization displacement | Potency, µM (top dose mostly 28.5 µM), actives largely listed as inhibitors | AID 2573 | shares compounds with APE1 inh-1 | 7% of 480 active
BLM inh-2: BLM (human) helicase inhibition, confirmation. AID 2585. 40% of 220 active. BLM DNA unwinding, fluorescence quenching, biochemical. Potency, µM, hits mostly inhibitors. shares compounds with BLM inh-1;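 further: strand separation dequenches TAMRA so unwinding raises red fluorescence; series mostly up to about 69 µM; nearly all actives have a fitted effect of over 45% in size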
RECQ1 conf: confirmation of human RECQ1 helicase inhibitors; shares compounds with RECQ1 inh-1; RECQ1 helicase DNA unwinding, fluorescence; Potency, µM (highest dose often 229 µM), usual class: inhibitors; 28% of 610 active; AID 2708; further: nearly all actives have a fitted effect of over 45% in size
RECQ1 ADP FP: ADP displacement flagged in RECQ1 inhibitor counter-screen; shares compounds with RECQ1 inh-1; ADP fluorescence polarization displacement counterscreen; Potency, µM (doses to about 228 µM), usual class: inhibitors; 27% of 530 active; AID 2711; further: nearly all actives have a fitted effect of over 45% in size
RECQ1 inh-2: RECQ1 helicase inhibition confirmed, round 2. shares compounds with RECQ1 inh-1. recombinant RECQ1 DNA unwinding, red fluorescence. Potency, µM (series often up to 119 µM), actives largely listed as inhibitors. 15% of 1,100 active; further: nearly all actives have a fitted effect of over 50% in size
Numbers stand for hits; - = inactive; ? = inconclusive; . = no result given; [ ] = another dose, or the depositor's remark. The sample as a whole holds a higher share of hits than the screen did. Unless noted, the call rests on the fitted dose curve; in most records, active means well fitted curve in the direction sought with a large enough effect; inconclusive means small, poorly fitted or top-dose-only effect, or another doubt; inactive means no such curve, though single readings can be large; an effect the other way counts as inactive or inconclusive.

SMILES | PKM2 act | BLM inh-1 | RECQ1 inh-1 | APE1 inh-1 | JMJD2E inh | APE1 inh-2 | others
O=c1/c(=C/c2ccco2)sc2nc(-c3ccccc3Br)nn12 | - | - | 16µM | 22µM | 25µM | ? | APE1 dye cs=-;EndoIV counter=-;APE1 FP=-;RECQ1 conf=-;RECQ1 ADP FP=-;RECQ1 inh-2=?
Cc1nc2ccc(S(=O)(=O)N(C)CC(=O)Nc3ccc(Br)c(C)c3)cc2s1 | . | - | . | . | . | .
O=C(NC1CC1)c1cc(-c2ccco2)nc2ccccc12 | ? | 14µM | 20µM | 11µM | ? | 25µM | APE1 dye cs=?;EndoIV counter=?;APE1 FP=-;BLM inh-2=20µM;RECQ1 conf=20µM;RECQ1 ADP FP=56µM
CC(C)(O)C#Cc1ccc(CN2CCCC(CO)(Cc3cccc(Cl)c3)C2)cc1 (stereo not drawn) | - | - | ? | - | - | . | RECQ1 inh-2=-
O=C1OC(Nc2cc(Br)cc3cccnc23)c2ccccc21 (stereo not drawn) | - | 22µM | - | - | - | . | BLM inh-2=-
O=C(COC(=O)c1c2c(nc3ccccc13)/C(=C/c1ccco1)CC2)NC1CCCC1 | - | 8.9µM | ? | ? | 25µM | . | BLM inh-2=?
Cc1cc(=O)cc2oc3cc(N)c(-c4c(C)cc(O)cc4O)c(C)c3nc1-2 | . | 16µM | - | ? | 8.9µM | . | BLM inh-2=20µM
c1ccc2oc(-c3[nH]ncc3CN3CCSCC3)cc2c1 | - | - | ? | - | - | . | RECQ1 inh-2=-
Cc1ccc(C(=O)Nc2ccc(S(=O)(=O)O)c3cc(S(=O)(=O)O)cc(S(=O)(=O)O)c23)cc1NC(=O)c1cccc(NC(=O)Nc2cccc(C(=O)Nc3cc(C(=O)Nc4ccc(S(=O)(=O)O)c5cc(S(=O)(=O)O)cc(S(=O)(=O)O)c45)ccc3C)c2)c1 | . | - | 20µM | 22µM | - | 8.9µM | EndoIV counter=14µM;RECQ1 conf=2.5µM;RECQ1 ADP FP=-
Cc1ccc(N=C2NC(=O)/C(=C/C=C/c3ccco3)S2)cc1 | - | 16µM | 18µM | 18µM | 25µM | ? | APE1 dye cs=13µM;EndoIV counter=?;APE1 FP=-;RECQ1 conf=?;RECQ1 inh-2=?
Cc1ccc(C)n1Cc1ccc(C(=O)O)cc1 | - | - | 7.1µM | 3.5µM | 4.5µM | 14µM | RECQ1 conf=20µM
COC(=O)CCN(Cc1ccco1)S(=O)(=O)c1ccc(F)cc1Br | . | - | - | - | . | .
COc1ccc(/C=c2\sc3nc(-c4ccccc4OC)nn3c2=O)c(OC)c1 | - | - | - | - | - | .
CCOC(=O)C1=C(N)n2c(s/c(=C\c3ccco3)c2=O)=C(C(=O)OCC)C1c1ccco1 (stereo not drawn) | - | - | ? | ? | - | . | RECQ1 inh-2=?
CCN(CC)CCCC(C)Nc1c2ccc(Cl)cc2nc2ccc(OC)cc12 (stereo not drawn) | - | - | ? | 28µM | ? | 16µM | EndoIV counter=7.9µM;RECQ1 conf=32µM;RECQ1 ADP FP=6.3µM
O=C1C(N2CCOCC2)=C(n2nnc3ccccc32)C(=O)c2ccccc21 | - | 35µM | - | - | ? | . | BLM inh-2=?
Cc1ccc(S(=O)(=O)N(C)C)cc1NC(=O)COC(=O)Cc1n[nH]c(=O)c2ccccc12 | - | - | . | - | . | .
CC1(C)Cc2c(C#N)c(N3CCN(C(=O)c4ccccc4Cl)CC3)nc(-c3ccco3)c2CS1 | ? | 14µM | - | - | ? | . | BLM inh-2=?
Cc1cc(-c2ccc(S(=O)(=O)Nc3cc(Cl)ccc3C)s2)on1 | . | - | . | . | . | .
Cc1ccc(NC(=O)CN2C(=O)S/C(=C/c3ccc(O)c([N+](=O)[O-])c3)C2=O)cc1C | ? | 25µM | ? | ? | ? | ? | RECQ1 inh-2=22µM
Cc1cccc(C(=O)N=c2c(C#N)cc3c(=O)n4cccc(C)c4nc3n2Cc2ccco2)c1 | - | - | ? | ? | ? | - | RECQ1 inh-2=-
COc1ccc(CCn2c(O)cc3nn(-c4nc5ccccc5s4)c(=O)c-3c2C)cc1 | - | - | 25µM | 32µM | 28µM | 16µM | APE1 dye cs=?;EndoIV counter=-;APE1 FP=-;RECQ1 conf=-;RECQ1 ADP FP=-;RECQ1 inh-2=-
Cc1cc(C)cc(C(=O)NCC(=O)OCC(=O)N2c3ccccc3NC(=O)C2(C)C)c1 | - | - | ? | ? | - | . | RECQ1 inh-2=-
COc1ccc(-n2c(C)cc(/C=C3\SC(=S)N(Cc4ccco4)C3=O)c2C)cc1 | - | - | - | - | - | .
Nc1ccc2nc(-c3cc(Cl)c(N)c(Cl)c3)[nH]c2c1 | - | 14µM | - | - | - | . | BLM inh-2=?
SMILES | PKM2 act | BLM inh-1 | RECQ1 inh-1 | APE1 inh-1 | JMJD2E inh | APE1 inh-2 | others
C[C@]12C[C@H](O)C3[C@@H](CCC4=CC(=O)CC[C@@]43C)[C@@H]1CC[C@@H]2C(=O)CO (stereo partly drawn) | . | . | - | ? | - | .
CC(=O)c1ccc2c(c1)C1C=CCC1C(c1ccncc1)N2 (stereo not drawn) | ? | - | ? | ? | ? | . | RECQ1 inh-2=-
COCCCNc1c2c3c(cccc3[nH]c1=O)C(=O)c1ccccc1-2 | - | - | 25µM | ? | - | ? | EndoIV counter=13µM;APE1 FP=4µM;RECQ1 inh-2=56µM
CCOC(=O)N1CCN(/[N+]([O-])=N/Oc2ccc([N+](=O)[O-])cc2[N+](=O)[O-])CC1 | . | - | - | - | . | .
Cc1ccccc1C(=O)N/N=C/c1ccc([N+](=O)[O-])s1 | - | - | - | - | - | .
CCN(C(=O)C1CCN(S(=O)(=O)c2ccc3c(c2)CCCN3C(=O)C2CCC2)CC1)c1cccc(C)c1 | . | - | . | . | . | .
O=C1C=CC2=C3c4cc(O)c(O)cc4CC3(O)COC2=C1O (stereo not drawn) | . | 16µM | 1.3µM | 0.11µM | 2µM | 1.4µM | APE1 dye cs=?;EndoIV counter=-;APE1 FP=18µM;RECQ1 conf=11µM;RECQ1 ADP FP=3.2µM
COc1ccc(-n2c(=O)c(-c3cccs3)nc3cnc(N4CCNCC4)nc32)cc1 | . | - | ? | ? | . | . | RECQ1 inh-2=-
O=c1[nH]ncn1-c1ccccc1C(F)(F)F | - | - | - | - | - | .
O=C(CSC1CC(=O)N(CC(c2ccccc2)c2ccccc2)C1=O)Nc1ccc(Cl)cc1 (stereo not drawn) | - | - | ? | ? | - | ? | APE1 dye cs=-;EndoIV counter=?;APE1 FP=-;RECQ1 inh-2=?
CC(=O)n1cc([C@H]2C=C(C(=O)N3CCN(Cc4ccccc4)CC3)O[C@@H](OCCCCO)C2)c2ccccc21 | - | - | - | - | ? | .
COc1ccc(-c2nc3ccccc3nc2-c2ccccc2)cc1OC | -[11.5 µM] | - | . | - | . | .
CN1CCc2c(sc(NC(=O)c3cc4cc([N+](=O)[O-])ccc4s3)c2C(N)=O)C1 | - | 28µM | ? | - | - | . | BLM inh-2=29µM
CC(=O)Nc1ccn(C2OC(C(COC(C)=O)NC(=O)C(COCc3ccccc3)NC(=O)OC(C)(C)C)C(OC(C)=O)C2OC(C)=O)c(=O)n1 (stereo not drawn) | . | - | - | - | . | .
CCCCC/C=C\C/C=C\C=C\[C@@H](O)C/C=C\CCCC(=O)O | . | - | - | - | - | .
